Drawing on PubChem BioAssay (NCI), this text covers growth for 12 compounds.

Compounds without any hit were thinned out: in the full panel of roughly 83,000, 20% have a hit.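 How to read the values: 0–100, growth inhibition (40 = 60% inhibited); 0, no net growth; -100 to 0, cell death (-40 = 40% of starting cells died; -100 = all dead).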 Unmarked numbers belong to inactive results. The source made the active and inactive calls. Rule for the calls: active = growth percent below 10; inactive = the rest.

The test system of the experiment is HL-60(TB) leukemia. The experiment is described as follows: NCI-60 one-dose screen, 48 h (100 = growth as untreated, 0 = no growth, -100 = all killed). The note with it: 10 µM unless noted.
In the case of `COc1c(C)c(C)c(OC)c2c1[nH]c(=O)c1c3cccnc3cn21`, the growth is 112%.

In the case of `C=CCOC(=O)C1=C(C)NC2=C(C(=O)CC(C)(C)C2)C1c1ccc(OC)cc1` (configuration not stated), the growth is 80.6%.

Take `CCC(C)C1NC(=O)c2nc(oc2-c2ccccc2)-c2csc(n2)-c2csc(n2)-c2nc(oc2C)-c2coc(n2)CNC(=O)C(C(C)CC)NC1=O` (configuration not stated): the growth is -69.7% (active).

As for `O=C(CN(C(=O)Cn1c(=O)n2nnnc2c2ccccc21)c1ccccc1C(F)(F)F)Nc1ccc(C(F)(F)F)cc1`, the growth is 101%.

As for `COc1ccc(C(=O)COc2cccc(/C=C3\CSc4ccccc4C3=O)c2)cc1`, the growth was -55.5% (active).

Regarding `O=C(N/N=C/c1ccncc1)c1ccc(C(F)(F)F)nc1Nc1cccc(C(F)(F)F)c1`, the growth is -16.7% (active).

Take `COc1ccc(-n2ncc3c4nc(OC)c(S(=O)(=O)c5ccccc5)cc4ccc32)cc1`: the growth is 107%.

Regarding `CCN(CC)CCCNC(=O)c1c2c(n3ccccc13)C(=O)c1ncccc1C2=O`, the growth was -33.8% (active).

Consider `O=C1Nc2cc(-c3ccc(NC(=O)C4CC4)cc3)ccc2/C1=C/c1ccc[nH]1`, for which the growth is 100%.

As for `Nc1cccc2c(=S)c3ccccc3[nH]c12`, the growth is 107%.

On to `Cc1cc(Br)c2nsnc2c1[N+](=O)[O-]`, for which the growth is 37.7%.

As to `CC1O[C@@H]2C[C@@](O)([C@H]1O)n1c3ccccc3c3c4c(c5c6ccccc6n2c5c31)C(=O)NC4=O` (some centres not stated), the growth was 66.6%.
